Reference: the antibiotic and cytotoxicity screens of Wong et al. (2023)
The campaign covered roughly 39,000 compounds. About 500 (1.3%) were called active. The full list was thinned out, with actives kept by preference.

tested on: S. aureus RN4220; experiment: growth inhibition call (relative growth <= 0.2); details: 50 µM

Growth inhibition call, active:
CO/N=C(\C(=O)N[C@@H]1C(=O)N2C(C(=O)O)=C(CSC(=O)c3ccco3)CS[C@H]12)c1csc(N)n1, CC(C)c1ccc(N2C=Nc3ccc(C(C)C)cc3C2)cc1, COc1c(C)cc(-c2cc3c(c(CCc4ccccc4)n2)[Si](C(C)C)(C(C)C)O[C@H]3c2ccccc2)cc1C, Cc1cc(C)cc(C(=O)N(C)[C@H](Cc2ccc(-c3ccccc3)cc2)C(=O)N[C@@H](Cc2c[nH]c3ccccc23)C(=O)O)c1, COC1C(O)CC(=O)OC(C)CC=CC=CC(OC2CCC(N(C)C)C(C)O2)C(C)CC(CC=O)C1OC1OC(C)C(OC2CC(C)(O)C(O)C(C)O2)C(N(C)C)C1O (stereo not drawn), C[C@@H]1CN([C@H](C)CO)C(=O)c2cccc(NC(=O)Nc3ccc(C(F)(F)F)cc3)c2O[C@@H]1CN(C)CC1CCCCC1, CC(C)(O)CC(=O)NCCn1ccc2ncnc(Nc3ccc(Oc4cccc(C(F)(F)F)c4)c(Cl)c3)c21, CCCC1CC(C(=O)NC(C(C)O)C2OC(SC)C(O)C(O)C2O)N(C)C1.Cl (stereo not drawn), C[C@H](CO)N1C[C@H](C)[C@H](CN(C)C(=O)Nc2ccc3c(c2)OCO3)Oc2c(NC(=O)Nc3ccc(C(F)(F)F)cc3)cccc2C1=O, O=C(C[C@H]1CC[C@@H]2[C@H](COC[C@H](O)CN2C(=O)Nc2ccc(C(F)(F)F)cc2)O1)NCCc1ccncc1, CN(C)[C@@H]1C(=O)C(C(=O)NCN2CCCC2)=C(O)[C@@]2(O)C(O)=C3C(=O)c4c(O)cccc4[C@@](C)(O)[C@H]3C[C@@H]12, CO[C@@H](CN(C)C(=O)C1CCOCC1)[C@H](C)CN(C(=O)Nc1ccc(C(F)(F)F)cc1)[C@@H](C)CO, O=C(C[C@@H]1CC[C@@H]2[C@H](COC[C@@H](O)CN2C(=O)Nc2cccc(Cl)c2)O1)NCCCN1CCOCC1

Growth inhibition call, inactive:
C[C@H]1CN([C@@H](C)CO)C(=O)c2cc(NS(C)(=O)=O)ccc2O[C@H]1CN(C)C(=O)NC1CCCCC1, CO[C@@H]1CN(C)C(=O)c2ccc(NC(=O)C3CC3)cc2OC[C@@H](C)N(C(=O)Nc2ccc(C(F)(F)F)cc2)C[C@H]1C, COc1ccc(S(=O)(=O)Nc2ccc3c(c2)C(=O)N([C@@H](C)CO)C[C@H](C)[C@H](CN(C)CC2CC2)O3)cc1, CCOC(=O)Nc1ccc(C)s1, Cc1noc(C)c1NC(=O)N(C)C[C@@H]1OCCCC[C@@H](C)Oc2ccc(NC(=O)c3ccccc3)cc2C(=O)N([C@H](C)CO)C[C@@H]1C, CN(CC(=O)Nc1ccc(F)cc1F)S(=O)(=O)c1ccc2c(c1)c(=O)n(C)c(=O)n2C, Cc1noc(C)c1NC(=O)N(C)C[C@@H]1OCCCC[C@@H](C)Oc2ccc(NC(=O)Cc3ccccc3)cc2C(=O)N([C@@H](C)CO)C[C@@H]1C, CNS(=O)(=O)c1ccc(Cl)c(C(N)=O)c1, CNC(=O)c1cccc(NC(=S)NC)c1, CC(C)(C)[S@@](=O)N1Cc2cc(C(=O)N[C@@H]3CCN(Cc4ccccc4)C3)nc(-c3cccc(-c4ccncc4)c3)c2[C@H]1CCO, C[C@H](CO)N1C[C@H](C)[C@@H](CN(C)Cc2ccc(Oc3ccccc3)cc2)Oc2c(NC(=O)C3CC3)cccc2C1=O, C[C@@H]1CN([C@@H](C)CO)C(=O)c2cc(NS(=O)(=O)c3ccccc3)ccc2O[C@H]1CN(C)S(=O)(=O)c1cccs1, Cc1noc(C)c1NC(=O)Nc1ccc2c(c1)C(=O)N([C@@H](C)CO)C[C@H](C)[C@H](CN(C)S(=O)(=O)c1ccccc1)O2, O=c1cc(-c2ccccc2)oc2cc(O)ccc12, C[C@@H]1CCCCO[C@H](CN(C)Cc2ccc(C(F)(F)F)cc2)[C@@H](C)CN([C@@H](C)CO)C(=O)c2cc(NS(=O)(=O)c3ccc(Cl)cc3)ccc2O1, O=C(C[C@H]1CC[C@@H]2[C@H](COC[C@H](O)CN2C(=O)Nc2ccc(Cl)cc2)O1)NCCc1ccncc1, C[C@H](CO)N1C[C@H](C)[C@H](CN(C)C(=O)Nc2ccc(C(F)(F)F)cc2)Oc2c(NC(=O)Nc3ccccc3)cccc2C1=O, O=C(O)CN(CC(=O)O)Cc1cc2c(-c3ccccc3C(=O)O)c3cc(CN(CC(=O)O)CC(=O)O)c(=O)cc-3oc2cc1O, C=Cn1cnc2c1c(=O)n(C)c(=O)n2C, Cc1noc(C)c1S(=O)(=O)Nc1cccc2c1O[C@@H](CN(C)Cc1ccc(C(=O)O)cc1)[C@@H](C)CN([C@H](C)CO)C2=O, Cc1ccc(S(=O)(=O)N(C)C[C@H]2Oc3ccc(NC(=O)NC(C)C)cc3CC(=O)N([C@H](C)CO)C[C@H]2C)cc1, O=C(O)c1cn(C2CC2)c2cc(N3CCNCC3)c(F)cc2c1=O, Oc1ccccc1CNc1ccc(C2CCCCC2)cc1, O=C1O[C@H](CO)[C@@H](O)[C@H](O)[C@H]1O, COc1ccc(NC(=O)Nc2ccc3c(c2)C(=O)N([C@H](C)CO)C[C@H](C)[C@@H](CN(C)C(=O)c2ccccc2)OCCCC[C@H](C)O3)cc1, C[C@@H]1CCCCO[C@@H](CN(C)C(=O)Nc2ccc(C(F)(F)F)cc2)[C@@H](C)CN([C@H](C)CO)C(=O)c2cc(NS(=O)(=O)c3cn(C)cn3)ccc2O1, Nc1cccc(-n2cc(CCC(=O)NO)nn2)c1, Cc1noc(C)c1NC(=O)Nc1cccc2c1O[C@H](CN(C)S(=O)(=O)c1cn(C)cn1)[C@H](C)CN([C@@H](C)CO)C2=O, Cc1noc(C)c1NC(=O)Nc1ccc2c(c1)C(=O)N([C@H](C)CO)C[C@@H](C)[C@@H](CN(C)S(=O)(=O)c1ccc(Cl)cc1)OCCCC[C@H](C)O2, CN[C@@H](C)C(=O)N[C@H]1CN(C(=O)CC(C)C)CC[C@H]2CC[C@@H](C(=O)NC(c3ccccc3)c3ccccc3)N2C1=O, C[C@@H]1CN([C@@H](C)CO)C(=O)c2cc(C#CC3(O)CCCC3)cnc2O[C@@H]1CN(C)S(=O)(=O)c1ccc(F)cc1, C[C@H](O)C#Cc1ccc2c(c1)O[C@H](CN(C)C(=O)c1ccccc1)[C@@H](C)CN([C@H](C)CO)S2(=O)=O, C[C@@H]1CN([C@@H](C)CO)C(=O)c2cccc(NC(=O)Nc3ccc(F)cc3)c2O[C@H]1CN(C)C(=O)Nc1ccc(C(F)(F)F)cc1, C[C@H](CO)N1C[C@H](C)[C@@H](CN(C)C(=O)Nc2ccc(C(F)(F)F)cc2)OCc2cnnn2CCCC1=O, Cc1noc(C)c1NC(=O)N(C)C[C@@H]1OCCCC[C@@H](C)Oc2ccc(NC(=O)CCC(F)(F)F)cc2C(=O)N([C@H](C)CO)C[C@@H]1C, C[C@@H]1CN([C@@H](C)CO)C(=O)c2cc(NS(=O)(=O)c3cccs3)ccc2O[C@@H]1CN(C)CC1CC1, Cc1noc(C)c1S(=O)(=O)Nc1ccc2c(c1)CC(=O)N([C@@H](C)CO)C[C@H](C)[C@H](CN(C)Cc1ccc(C(=O)O)cc1)O2, C[C@@H]1CN([C@@H](C)CO)C(=O)Cc2cc(NC(=O)C3CC3)ccc2O[C@@H]1CN(C)C(=O)Nc1ccc2c(c1)OCO2, C[C@H](CO)N1C[C@H](C)[C@H](CN(C)S(=O)(=O)c2ccc(Cl)cc2)Oc2c(NC(=O)C3CCOCC3)cccc2C1=O, CC(O)C1C(=O)N2C(C(=O)[O-])=C(SC3Cn4cnc[n+]4C3)C(C)C12 (stereo not drawn), Cc1noc(C)c1NC(=O)Nc1ccc2c(c1)C(=O)N([C@@H](C)CO)C[C@@H](C)[C@H](CN(C)C(=O)Nc1ccc(C(F)(F)F)cc1)O2, Cc1csc2c(Cl)ncnc12, CN(C)c1cc(NC(=O)CNC(C)(C)C)c(O)c2c1CC1CC3C(N(C)C)C(O)=C(C(N)=O)C(=O)C3(O)C(O)=C1C2=O (stereo not drawn), C[C@@H]1CN([C@@H](C)CO)C(=O)c2cc(NC(=O)Cc3ccccc3)ccc2O[C@@H](C)CCCCO[C@H]1CN(C)Cc1ccc2c(c1)OCO2, CC(C)(O/N=C(\C(=O)N[C@@H]1C(=O)N2C(C(=O)O)=C(C[N+]3(CCNC(=O)c4ccc(O)c(O)c4Cl)CCCC3)CS[C@H]12)c1csc(N)n1)C(=O)O, C[C@@H]1CCCCO[C@@H](CN(C)Cc2ccncc2)[C@@H](C)CN([C@H](C)CO)C(=O)c2cc(NC(=O)Nc3ccc(F)cc3)ccc2O1, C[C@H](CO)N1C[C@H](C)[C@@H](CN(C)Cc2ccc(Cl)c(Cl)c2)Oc2ccc(NC(=O)C3CCCCC3)cc2CC1=O, CCC[C@@H]1C[C@@H](C(=O)N[C@@H]([C@H]2O[C@H](SC)[C@H](OP(=O)(O)O)[C@@H](O)[C@H]2O)[C@H](C)Cl)N(C)C1, C[C@@H]1CN([C@@H](C)CO)C(=O)Cc2cc(NC(=O)Cn3cnnn3)ccc2O[C@H]1CN(C)S(=O)(=O)c1ccc(Cl)cc1, CNC(=O)Cn1c(=O)c2c(OC)c(C)cnc2n(C)c1=O
